ChEMBL document CHEMBL3988442, “University of Dundee, Small-Polar-MMV Screening Library” (2021)
For some of these results: Results with a measured potency or affinity are listed apart.

How the values were obtained:
Parameters in all cases: scale not given: direction of the effect not stated beside the values
[1] = target: Protein translocase subunit SecA (Escherichia coli (strain K12)) (UniProt P10408); test: Assay to Identify E. coli SecA ATPase Inhibitors; assay type: functional; settings: 30 µM
[2] = target: T1, Ubiquitin-activating enzyme e1, putative (Leishmania donovani (strain BPK282A1)) (UniProt E9BSI1); test: Leishmania donovani Ubiquitin Activating Enzyme (LdE1); assay type: functional; settings: 30 µM
T1 sequence (whole entry): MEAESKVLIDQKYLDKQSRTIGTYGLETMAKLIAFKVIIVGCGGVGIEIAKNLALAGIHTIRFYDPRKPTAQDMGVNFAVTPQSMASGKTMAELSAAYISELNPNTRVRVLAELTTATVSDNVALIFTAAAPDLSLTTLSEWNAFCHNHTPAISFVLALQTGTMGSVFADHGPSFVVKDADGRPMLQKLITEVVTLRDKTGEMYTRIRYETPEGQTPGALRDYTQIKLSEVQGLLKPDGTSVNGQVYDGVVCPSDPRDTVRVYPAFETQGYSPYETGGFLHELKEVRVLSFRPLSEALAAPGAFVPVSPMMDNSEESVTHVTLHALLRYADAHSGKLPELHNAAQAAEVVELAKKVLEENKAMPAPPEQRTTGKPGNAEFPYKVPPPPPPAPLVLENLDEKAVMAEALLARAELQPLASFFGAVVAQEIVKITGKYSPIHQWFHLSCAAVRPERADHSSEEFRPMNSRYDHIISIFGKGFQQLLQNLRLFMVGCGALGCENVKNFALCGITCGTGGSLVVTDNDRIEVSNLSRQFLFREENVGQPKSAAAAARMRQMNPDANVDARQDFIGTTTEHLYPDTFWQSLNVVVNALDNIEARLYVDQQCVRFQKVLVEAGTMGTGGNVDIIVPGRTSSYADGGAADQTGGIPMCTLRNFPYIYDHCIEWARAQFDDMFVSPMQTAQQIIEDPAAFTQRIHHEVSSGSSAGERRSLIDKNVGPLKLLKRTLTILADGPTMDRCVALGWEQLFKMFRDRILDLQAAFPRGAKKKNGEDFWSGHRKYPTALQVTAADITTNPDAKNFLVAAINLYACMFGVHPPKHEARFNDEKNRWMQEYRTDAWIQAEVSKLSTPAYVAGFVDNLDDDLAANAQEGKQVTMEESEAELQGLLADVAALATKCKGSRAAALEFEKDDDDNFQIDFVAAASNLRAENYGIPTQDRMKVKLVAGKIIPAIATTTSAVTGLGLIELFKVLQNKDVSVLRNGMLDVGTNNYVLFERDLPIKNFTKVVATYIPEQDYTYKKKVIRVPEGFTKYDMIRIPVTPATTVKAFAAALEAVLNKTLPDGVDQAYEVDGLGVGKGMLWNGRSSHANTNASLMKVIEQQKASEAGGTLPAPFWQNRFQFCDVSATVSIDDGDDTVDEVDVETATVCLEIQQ

[3] = target: AMP-activated protein kinase, AMPK (Homo sapiens) (UniProt P54646+O43741+P54619+Q9UGJ0+Q9Y478+Q13131+Q9UGI9); test: AMP-dependent Kinase enzyme assay. An in vitro enzyme assay that detects ADP turnover that is directly proportional to AMPK activity. This uses naive AMPK that is activated during the assay with MK-8722; assay type: functional; settings: 30 µM
[4] = target: Sialic acid-binding Ig-like lectin 9 (Homo sapiens) (UniProt Q9Y336); test: Hs-Siglec9 ALPHAscreen SOP 20170721; settings: 10 µM
[5] = test system: Trypanosoma cruzi; test: Trypanosoma cruzi phosphomannomutase and mannose-1-phosphate guanylyltransferase assay; assay type: functional; settings: 10 µM
[6] = target: T2, Arginase-2, mitochondrial (Homo sapiens) (UniProt P78540); test: in vitro enzyme assay to detect the production of urea directly proportional to the activity of Arginase II; assay type: functional; settings: 33.3 µM; note: in the data most compounds retested in dose-response had high values
T2 sequence (whole entry): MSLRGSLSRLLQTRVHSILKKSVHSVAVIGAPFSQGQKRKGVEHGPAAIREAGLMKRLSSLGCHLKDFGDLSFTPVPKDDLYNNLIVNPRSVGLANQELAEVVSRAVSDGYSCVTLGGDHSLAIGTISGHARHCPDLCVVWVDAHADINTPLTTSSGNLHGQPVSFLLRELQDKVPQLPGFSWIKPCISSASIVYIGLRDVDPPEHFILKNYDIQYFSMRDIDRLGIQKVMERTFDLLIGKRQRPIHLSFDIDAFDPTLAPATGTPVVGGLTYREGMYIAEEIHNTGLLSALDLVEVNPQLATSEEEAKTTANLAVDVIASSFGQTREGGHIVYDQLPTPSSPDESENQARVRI

[7] = target: T3, Proteasome subunit beta (Trypanosoma cruzi) (UniProt O96673); test: Trypanosoma cruzi proteasome chymotrypsin-like activity (TcProtChymo) assay.; note: in the data most compounds retested in dose-response had high values; assay type: functional; settings: 9.37 µM
T3 sequence (whole entry): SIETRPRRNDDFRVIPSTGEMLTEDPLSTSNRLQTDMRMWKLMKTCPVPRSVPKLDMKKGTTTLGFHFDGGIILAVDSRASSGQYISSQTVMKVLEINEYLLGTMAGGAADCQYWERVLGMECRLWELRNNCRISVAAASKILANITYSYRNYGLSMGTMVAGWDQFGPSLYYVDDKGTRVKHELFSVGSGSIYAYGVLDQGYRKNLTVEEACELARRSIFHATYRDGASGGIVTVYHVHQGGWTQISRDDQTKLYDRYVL

[8] = species: Homo sapiens; test: To identify inhibition of the IFN signalling (Jak-Stat) pathway via expression of an eGFP reporter gene under the control of an IFN-stimulated response element (ISRE) containing MxA promoter.; assay type: functional; settings: 30 µM
[9] = target: T4, Tyrosyl-tRNA synthetase, putative (Trypanosoma cruzi (strain CL Brener)) (UniProt Q4DSP6); test: Trypanosoma cruzi tyrosyl tRNA synthetase (TcYRS) _High Tyrosine SOP; assay type: functional; settings: 30 µM; note: in the data most compounds retested in dose-response had high values
T4 sequence (whole entry): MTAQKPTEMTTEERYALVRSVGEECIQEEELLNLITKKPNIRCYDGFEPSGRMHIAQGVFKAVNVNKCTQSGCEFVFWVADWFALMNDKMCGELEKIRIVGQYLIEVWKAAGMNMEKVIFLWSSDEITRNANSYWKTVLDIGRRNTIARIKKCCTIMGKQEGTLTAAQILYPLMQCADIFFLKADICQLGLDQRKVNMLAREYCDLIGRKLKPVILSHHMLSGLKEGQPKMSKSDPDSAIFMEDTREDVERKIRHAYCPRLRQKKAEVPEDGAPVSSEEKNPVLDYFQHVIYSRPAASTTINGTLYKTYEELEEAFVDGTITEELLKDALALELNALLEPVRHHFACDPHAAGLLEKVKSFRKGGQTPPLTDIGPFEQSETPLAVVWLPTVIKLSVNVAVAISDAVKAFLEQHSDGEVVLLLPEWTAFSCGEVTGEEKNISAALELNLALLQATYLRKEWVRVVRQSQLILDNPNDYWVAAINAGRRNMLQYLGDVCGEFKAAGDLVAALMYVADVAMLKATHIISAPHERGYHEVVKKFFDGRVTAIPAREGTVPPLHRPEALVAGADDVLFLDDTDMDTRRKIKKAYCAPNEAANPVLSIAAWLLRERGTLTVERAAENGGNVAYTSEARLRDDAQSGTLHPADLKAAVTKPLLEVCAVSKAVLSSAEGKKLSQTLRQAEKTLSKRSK

[10] = target: T4, Tyrosyl-tRNA synthetase, putative (Trypanosoma cruzi (strain CL Brener)); test: Trypanosoma cruzi tyrosyl tRNA synthetase (TcYRS) SOP; assay type: functional; settings: 30 µM
[11] = target: Chromo domain-containing protein 1 (Saccharomyces cerevisiae (strain ATCC 204508 / S288c) (Baker's yeast)) (UniProt P32657); test: ScCHD-1 Enzyme Inhibition Assay; assay type: functional; settings: 30 µM; note: in the data most compounds retested in dose-response had high values
Sequence of Chromo domain-containing protein 1 (Saccharomyces cerevisiae (strain ATCC 204508 / S288c) (Baker's yeast)) (P32657 whole entry, the tested form may be a part): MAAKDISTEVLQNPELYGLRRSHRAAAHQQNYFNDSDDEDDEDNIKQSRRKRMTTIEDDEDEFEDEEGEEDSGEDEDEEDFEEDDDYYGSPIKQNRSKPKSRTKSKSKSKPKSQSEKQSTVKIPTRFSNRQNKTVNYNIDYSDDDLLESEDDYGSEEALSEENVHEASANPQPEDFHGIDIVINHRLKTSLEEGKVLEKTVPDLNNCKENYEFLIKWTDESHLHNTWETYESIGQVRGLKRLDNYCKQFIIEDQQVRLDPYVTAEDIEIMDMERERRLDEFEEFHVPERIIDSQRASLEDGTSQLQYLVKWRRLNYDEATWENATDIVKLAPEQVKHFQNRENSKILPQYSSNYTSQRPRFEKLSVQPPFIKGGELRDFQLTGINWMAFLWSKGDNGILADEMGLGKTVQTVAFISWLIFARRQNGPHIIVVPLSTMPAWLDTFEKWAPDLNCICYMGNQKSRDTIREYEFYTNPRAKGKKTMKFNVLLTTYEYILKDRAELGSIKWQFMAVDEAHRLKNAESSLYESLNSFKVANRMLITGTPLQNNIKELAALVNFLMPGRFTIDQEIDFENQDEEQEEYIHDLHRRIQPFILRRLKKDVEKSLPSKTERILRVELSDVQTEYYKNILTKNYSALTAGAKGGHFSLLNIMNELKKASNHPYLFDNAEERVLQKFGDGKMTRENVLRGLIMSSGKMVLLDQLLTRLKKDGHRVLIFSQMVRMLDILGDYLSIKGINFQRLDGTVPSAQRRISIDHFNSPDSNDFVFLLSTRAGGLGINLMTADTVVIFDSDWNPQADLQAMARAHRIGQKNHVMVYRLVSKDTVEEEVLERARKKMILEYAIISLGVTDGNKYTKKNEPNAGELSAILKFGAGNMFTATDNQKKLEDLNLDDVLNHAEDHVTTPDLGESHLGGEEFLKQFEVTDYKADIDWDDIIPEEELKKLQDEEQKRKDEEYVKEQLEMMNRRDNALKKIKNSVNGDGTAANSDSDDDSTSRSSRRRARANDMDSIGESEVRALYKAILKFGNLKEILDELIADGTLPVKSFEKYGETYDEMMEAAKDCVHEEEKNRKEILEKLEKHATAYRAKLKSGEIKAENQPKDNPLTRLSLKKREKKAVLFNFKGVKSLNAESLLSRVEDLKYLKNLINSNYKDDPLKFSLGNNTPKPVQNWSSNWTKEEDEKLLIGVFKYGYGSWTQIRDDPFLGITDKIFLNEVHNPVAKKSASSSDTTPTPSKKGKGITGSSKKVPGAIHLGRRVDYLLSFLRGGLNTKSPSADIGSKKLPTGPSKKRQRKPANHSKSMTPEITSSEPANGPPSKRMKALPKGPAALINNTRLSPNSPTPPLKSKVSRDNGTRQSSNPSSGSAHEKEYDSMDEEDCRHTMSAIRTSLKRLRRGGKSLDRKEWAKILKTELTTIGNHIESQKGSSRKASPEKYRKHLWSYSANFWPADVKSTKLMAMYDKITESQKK

Sequence of Sialic acid-binding Ig-like lectin 9 (Homo sapiens) (Q9Y336 whole entry): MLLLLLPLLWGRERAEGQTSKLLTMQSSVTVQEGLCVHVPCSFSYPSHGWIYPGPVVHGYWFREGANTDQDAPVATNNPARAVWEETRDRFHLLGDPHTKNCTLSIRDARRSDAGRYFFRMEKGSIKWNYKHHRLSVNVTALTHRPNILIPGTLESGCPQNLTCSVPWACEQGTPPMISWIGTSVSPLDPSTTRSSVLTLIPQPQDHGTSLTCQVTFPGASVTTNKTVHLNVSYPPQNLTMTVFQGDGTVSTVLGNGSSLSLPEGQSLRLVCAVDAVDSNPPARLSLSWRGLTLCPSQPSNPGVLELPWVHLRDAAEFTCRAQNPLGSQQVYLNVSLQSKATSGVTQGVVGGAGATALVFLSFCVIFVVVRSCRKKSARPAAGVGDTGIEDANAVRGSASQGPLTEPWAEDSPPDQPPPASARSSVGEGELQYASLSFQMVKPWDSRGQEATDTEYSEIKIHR
Sequence of Protein translocase subunit SecA (Escherichia coli (strain K12)) (P10408 whole entry): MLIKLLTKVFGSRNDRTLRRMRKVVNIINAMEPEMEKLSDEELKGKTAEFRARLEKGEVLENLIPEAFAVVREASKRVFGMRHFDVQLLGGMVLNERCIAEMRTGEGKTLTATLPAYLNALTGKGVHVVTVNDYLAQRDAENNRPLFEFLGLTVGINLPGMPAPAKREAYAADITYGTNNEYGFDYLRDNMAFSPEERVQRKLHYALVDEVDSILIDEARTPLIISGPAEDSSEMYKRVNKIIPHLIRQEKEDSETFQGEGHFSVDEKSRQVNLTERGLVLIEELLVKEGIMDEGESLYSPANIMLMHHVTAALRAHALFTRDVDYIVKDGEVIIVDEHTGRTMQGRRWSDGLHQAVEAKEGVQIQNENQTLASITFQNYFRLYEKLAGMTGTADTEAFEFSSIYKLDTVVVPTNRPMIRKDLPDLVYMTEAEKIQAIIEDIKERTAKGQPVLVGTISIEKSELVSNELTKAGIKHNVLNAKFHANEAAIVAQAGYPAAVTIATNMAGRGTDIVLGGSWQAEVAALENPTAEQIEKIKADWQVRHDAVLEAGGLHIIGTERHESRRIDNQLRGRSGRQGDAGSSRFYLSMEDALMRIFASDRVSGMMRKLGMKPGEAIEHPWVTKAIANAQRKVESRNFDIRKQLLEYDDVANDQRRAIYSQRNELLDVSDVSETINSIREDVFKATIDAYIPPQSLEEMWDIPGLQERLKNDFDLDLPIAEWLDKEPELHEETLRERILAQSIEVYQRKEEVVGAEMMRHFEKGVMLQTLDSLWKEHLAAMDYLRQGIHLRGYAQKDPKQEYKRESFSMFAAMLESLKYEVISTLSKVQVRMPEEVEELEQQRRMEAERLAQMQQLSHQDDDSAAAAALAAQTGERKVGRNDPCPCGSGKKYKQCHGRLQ

Structure (SMILES)	Percent Effect [1]	Percent Effect [2]	Percent Effect [3]	Percent Effect [4]	Percent Effect [5]	Percent Effect [6]	Percent Effect [7]	Percent Effect [8]	Percent Effect [9]	Percent Effect [10]	Percent Effect [11]
CCOCC(O)CN1CCN(C(=O)c2ccccc2Cl)CC1 (stereo unspecified)	-5.28%	5.26%	5.55%	2.24%	0%	2.3%	-3.17%	-0.893%	1.47%	7.32%	4.97%
COC(=O)C(C)(C)NC(=O)C1CC(=O)N(C2CCCC2)C1 (stereo unspecified)	-0.563%	11%	-0.48%	5.96%	3.17%	-2.79%	9.85%	26.3%	11.5%	25.9%	-1.54%
O=C(NC[C@H]1OC[C@@H]2CCN(Cc3ccco3)C[C@@H]21)c1ccsc1	-1.93%	8.22%	-0.185%	8.5%	4.17%	-9.58%	11.2%	-6.7%	6.25%	8.64%	-1.63%
Cc1nc(C)n(C2CCCN(C(=O)CCCn3ccnc3)C2)n1 (stereo unspecified)	-8.21%	0%	0.109%	0.244%	-3.91%	2.92%	10.4%	5.38%	4.95%	3.66%	-1.65%
Cc1[nH]ccc1C(=O)N1CCC(c2nnc(Cn3cccn3)n2C)CC1	-2.68%	2.74%	-3.04%	10.2%	2.98%	1.6%	6.42%	-10.2%	5.21%	13.6%	1.58%
Cc1cc(C(=O)NCc2ccccn2)no1	0.824%	2.7%	-14.1%	-0.919%	2.92%	-3.21%	6.49%	7.17%	3.45%	-63%	0.179%
Cc1cc(CN(C)C(=O)C2CCCN(C(=O)c3cccs3)C2)no1 (stereo unspecified)	-3.6%	10.4%	1.53%	10.4%	3.64%	-9.65%	15.5%	-5.21%	5.38%	16.1%	-2.24%
CN(Cc1nccn1CC(F)(F)F)C(=O)c1cccc(C#N)c1	-3.37%	-2.63%	6.05%	3.82%	-3.21%	-4.73%	3.74%	-14.9%	3.19%	5.2%	13.6%
CCn1cc(CN(C)S(=O)(=O)c2cc(Cl)ccc2Cl)cn1	-0.942%	14.7%	-0.125%	-2.27%	-6.09%	-8.98%	15.9%	2.3%	0%	7.69%	-9.05%
CNC(=O)c1cccc(NC(=O)CN2CCN(S(C)(=O)=O)CC2)c1	-3.07%	18.9%	-6.24%	18.5%	5.57%	4.22%	13.8%	8.76%	5.38%	16.1%	-3.08%
Cc1cnn(CC2CN(CCS(=O)(=O)c3ccccc3)CCO2)c1 (stereo unspecified)	-8.49%	0%	0.043%	-0.479%	-2.25%	-0.248%	5.41%	12.1%	5.38%	1.24%	-5.16%
